The results in this text go back to paper PMC11006913.

Common to all, as to assay: PBM; 200 nM protein, PBS
Common to all, as to conditions: dsDNA, one strand shown

Assay [1] addresses HESX1 (Homo sapiens, UniProt Q9UBX0 95-180, R165K).
For assay [2], the target named is SHOX (Homo sapiens, UniProt O15266 103-189).
Assay [3] concerns the target ALX4 (Homo sapiens, UniProt Q9H161 200-286, Q225E).
Assay [4] has as its target HESX1 (Homo sapiens, UniProt Q9UBX0 95-180).
Assay [5] has as its target ALX1 (Homo sapiens, UniProt Q15699 118-204, L144V).
Assay [6] has as its target ALX3 (Homo sapiens, UniProt O95076 139-225, N203Q).
In assay [7] the target is SHOX (Homo sapiens, UniProt O15266 103-189, R173C).
Sequence of SHOX (Homo sapiens, UniProt O15266 103-189, R173C) (O15266 103-189 R173C): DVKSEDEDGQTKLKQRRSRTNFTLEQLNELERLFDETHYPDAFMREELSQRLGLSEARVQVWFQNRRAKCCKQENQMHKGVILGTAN
The target of assay [8] is ALX1 (Homo sapiens, UniProt Q15699 118-204, L144R).
Sequence of ALX1 (Homo sapiens, UniProt Q15699 118-204, L144R) (Q15699 118-204 L144R): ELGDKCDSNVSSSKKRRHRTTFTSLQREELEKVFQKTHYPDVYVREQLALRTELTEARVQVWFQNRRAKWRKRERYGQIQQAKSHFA
Assay [9] addresses ALX3 (Homo sapiens, UniProt O95076 139-225).
Assay [10] deals with PROP1 (Homo sapiens, UniProt O75360 56-141).
Sequence of PROP1 (Homo sapiens, UniProt O75360 56-141) (O75360 56-141): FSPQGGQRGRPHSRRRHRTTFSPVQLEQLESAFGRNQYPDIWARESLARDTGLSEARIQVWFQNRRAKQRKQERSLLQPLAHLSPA
Assay [11] addresses HESX1 (Homo sapiens, UniProt Q9UBX0 95-180, R109Q).
The target of assay [12] is PROP1 (Homo sapiens, UniProt O75360 56-141, R99H).
Sequence of PROP1 (Homo sapiens, UniProt O75360 56-141, R99H) (O75360 56-141 R99H): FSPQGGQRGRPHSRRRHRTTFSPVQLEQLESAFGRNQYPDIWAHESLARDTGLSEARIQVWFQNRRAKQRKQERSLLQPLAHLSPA
Assay [13] has as its target ALX3 (Homo sapiens, UniProt O95076 139-225, L168Q).
Assay [14] concerns the target HESX1 (Homo sapiens, UniProt Q9UBX0 95-180, P111T).
Assay [15] deals with ALX3 (Homo sapiens, UniProt O95076 139-225, L168V).
Sequence of ALX3 (Homo sapiens, UniProt O95076 139-225, L168V) (O95076 139-225 L168V): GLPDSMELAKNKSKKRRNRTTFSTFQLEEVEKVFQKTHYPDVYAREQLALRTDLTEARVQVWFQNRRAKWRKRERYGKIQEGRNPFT
The target in assay [16] is PROP1 (Homo sapiens, UniProt O75360 56-141, F88S).
Sequence of PROP1 (Homo sapiens, UniProt O75360 56-141, F88S) (O75360 56-141 F88S): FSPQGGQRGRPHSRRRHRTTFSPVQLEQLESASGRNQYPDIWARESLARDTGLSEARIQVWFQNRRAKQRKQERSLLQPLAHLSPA
Assay [17] deals with HESX1 (Homo sapiens, UniProt Q9UBX0 95-180, F115L).
Sequence of HESX1 (Homo sapiens, UniProt Q9UBX0 95-180, F115L) (Q9UBX0 95-180 F115L): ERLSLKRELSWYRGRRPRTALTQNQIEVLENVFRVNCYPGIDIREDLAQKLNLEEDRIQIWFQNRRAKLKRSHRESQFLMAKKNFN
The target in assay [18] is ALX1 (Homo sapiens, UniProt Q15699 118-204).
Sequence of ALX1 (Homo sapiens, UniProt Q15699 118-204) (Q15699 118-204): as the sequence (Q15699 118-204 L144R) above, with R27L counted along it
Assay [19] addresses ALX3 (Homo sapiens, UniProt O95076 139-225, N203S).
Assay [20] addresses MSX2 (Homo sapiens, UniProt P35548 130-214, R199I).

Sequence of HESX1 (Homo sapiens, UniProt Q9UBX0 95-180, R165K) (Q9UBX0 95-180 R165K): as the sequence (Q9UBX0 95-180 F115L) above, with L21F, R71K counted along it
Sequence of ALX3 (Homo sapiens, UniProt O95076 139-225, L168Q) (O95076 139-225 L168Q): as the sequence (O95076 139-225 L168V) above, with V30Q counted along it
Sequence of HESX1 (Homo sapiens, UniProt Q9UBX0 95-180, R109Q) (Q9UBX0 95-180 R109Q): as the sequence (Q9UBX0 95-180 F115L) above, with R15Q, L21F counted along it
Sequence of HESX1 (Homo sapiens, UniProt Q9UBX0 95-180, P111T) (Q9UBX0 95-180 P111T): as the sequence (Q9UBX0 95-180 F115L) above, with P17T, L21F counted along it
Sequence of SHOX (Homo sapiens, UniProt O15266 103-189) (O15266 103-189): as the sequence (O15266 103-189 R173C) above, with C71R counted along it
Sequence of ALX3 (Homo sapiens, UniProt O95076 139-225, N203S) (O95076 139-225 N203S): as the sequence (O95076 139-225 L168V) above, with V30L, N65S counted along it
Sequence of HESX1 (Homo sapiens, UniProt Q9UBX0 95-180) (Q9UBX0 95-180): as the sequence (Q9UBX0 95-180 F115L) above, with L21F counted along it
Sequence of ALX3 (Homo sapiens, UniProt O95076 139-225) (O95076 139-225): as the sequence (O95076 139-225 L168V) above, with V30L counted along it
Sequence of ALX4 (Q9H161 200-286 Q225E): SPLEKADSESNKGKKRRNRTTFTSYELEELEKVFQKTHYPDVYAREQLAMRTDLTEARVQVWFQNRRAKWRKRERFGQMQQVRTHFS
Sequence of ALX1 (Homo sapiens, UniProt Q15699 118-204, L144V) (Q15699 118-204 L144V): as the sequence (Q15699 118-204 L144R) above, with R27V counted along it
Sequence of ALX3 (Homo sapiens, UniProt O95076 139-225, N203Q) (O95076 139-225 N203Q): as the sequence (O95076 139-225 L168V) above, with V30L, N65Q counted along it
Sequence of MSX2 (P35548 130-214 R199I): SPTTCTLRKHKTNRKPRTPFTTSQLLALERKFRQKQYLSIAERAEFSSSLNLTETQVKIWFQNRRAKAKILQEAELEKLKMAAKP

Regarding AATTAGAT, the binding signal in assay [1] was 11.3 upbm affinity estimate (log intensity, higher = more binding, comparable within an allelic series); in assay [2], 11.6 upbm affinity estimate (log intensity, higher = more binding, comparable within an allelic series); in assay [3], 12.6 upbm affinity estimate (log intensity, higher = more binding, comparable within an allelic series); in assay [4], 11.4 upbm affinity estimate (log intensity, higher = more binding, comparable within an allelic series); in [5], 11.6 upbm affinity estimate (log intensity, higher = more binding, comparable within an allelic series); in [6] it was 8.42 upbm affinity estimate (log intensity, higher = more binding, comparable within an allelic series). Besides, the binding signal in assay [7] is 9.16 upbm affinity estimate (log intensity, higher = more binding, comparable within an allelic series); in assay [8], 11.1 upbm affinity estimate (log intensity, higher = more binding, comparable within an allelic series); in assay [9], 12.4 upbm affinity estimate (log intensity, higher = more binding, comparable within an allelic series); in assay [10] it was 11.5 upbm affinity estimate (log intensity, higher = more binding, comparable within an allelic series); in assay [11] it was 8.52 upbm affinity estimate (log intensity, higher = more binding, comparable within an allelic series); in assay [12], 10.9 upbm affinity estimate (log intensity, higher = more binding, comparable within an allelic series). Moreover, the binding signal in assay [13] was 10.2 upbm affinity estimate (log intensity, higher = more binding, comparable within an allelic series); in assay [14], 10.1 upbm affinity estimate (log intensity, higher = more binding, comparable within an allelic series); in assay [15] it was 9.67 upbm affinity estimate (log intensity, higher = more binding, comparable within an allelic series); in assay [16], 7.72 upbm affinity estimate (log intensity, higher = more binding, comparable within an allelic series); in assay [17], 7.63 upbm affinity estimate (log intensity, higher = more binding, comparable within an allelic series); in assay [18], 12.2 upbm affinity estimate (log intensity, higher = more binding, comparable within an allelic series). Moreover, the binding signal in [19] was 8.49 upbm affinity estimate (log intensity, higher = more binding, comparable within an allelic series).

In the case of GACAATTA, the binding signal in assay [1] is 11.7 upbm affinity estimate (log intensity, higher = more binding, comparable within an allelic series); in [2], 11.6 upbm affinity estimate (log intensity, higher = more binding, comparable within an allelic series); in [4], 12 upbm affinity estimate (log intensity, higher = more binding, comparable within an allelic series); in assay [20], 12.7 upbm affinity estimate (log intensity, higher = more binding, comparable within an allelic series); in [7] it was 9.21 upbm affinity estimate (log intensity, higher = more binding, comparable within an allelic series); in assay [11], 8.59 upbm affinity estimate (log intensity, higher = more binding, comparable within an allelic series). For the same sequence, the binding signal is 10.8 upbm affinity estimate (log intensity, higher = more binding, comparable within an allelic series) in assay [12]; 10.4 upbm affinity estimate (log intensity, higher = more binding, comparable within an allelic series) in assay [14]; 7.41 upbm affinity estimate (log intensity, higher = more binding, comparable within an allelic series) in assay [17].

For the sequence CAATTAGA, the binding signal in assay [1] was 12.3 upbm affinity estimate (log intensity, higher = more binding, comparable within an allelic series); in assay [2] it was 11.9 upbm affinity estimate (log intensity, higher = more binding, comparable within an allelic series); in assay [3] it was 12.8 upbm affinity estimate (log intensity, higher = more binding, comparable within an allelic series); in assay [4] it was 12.5 upbm affinity estimate (log intensity, higher = more binding, comparable within an allelic series); in [20] it was 12.6 upbm affinity estimate (log intensity, higher = more binding, comparable within an allelic series); in assay [5], 11.4 upbm affinity estimate (log intensity, higher = more binding, comparable within an allelic series). Also, the binding signal in [6] is 8.27 upbm affinity estimate (log intensity, higher = more binding, comparable within an allelic series); in [7], 9.38 upbm affinity estimate (log intensity, higher = more binding, comparable within an allelic series); in assay [8] it was 11.1 upbm affinity estimate (log intensity, higher = more binding, comparable within an allelic series); in [9], 12.4 upbm affinity estimate (log intensity, higher = more binding, comparable within an allelic series); in [10], 11.4 upbm affinity estimate (log intensity, higher = more binding, comparable within an allelic series); in assay [11] it was 8.75 upbm affinity estimate (log intensity, higher = more binding, comparable within an allelic series). The binding signal is 11.4 upbm affinity estimate (log intensity, higher = more binding, comparable within an allelic series) in [12]; 10.4 upbm affinity estimate (log intensity, higher = more binding, comparable within an allelic series) in assay [13]; 10.9 upbm affinity estimate (log intensity, higher = more binding, comparable within an allelic series) in assay [14]; 9.72 upbm affinity estimate (log intensity, higher = more binding, comparable within an allelic series) in assay [15]; 7.51 upbm affinity estimate (log intensity, higher = more binding, comparable within an allelic series) in assay [16]; 7.65 upbm affinity estimate (log intensity, higher = more binding, comparable within an allelic series) in assay [17]. Further, the binding signal in assay [18] was 12.2 upbm affinity estimate (log intensity, higher = more binding, comparable within an allelic series); in assay [19] it was 8.34 upbm affinity estimate (log intensity, higher = more binding, comparable within an allelic series).

For CAAATTAA, the binding signal in assay [1] was 11.5 upbm affinity estimate (log intensity, higher = more binding, comparable within an allelic series); in assay [2] it was 11.7 upbm affinity estimate (log intensity, higher = more binding, comparable within an allelic series); in [3], 12.9 upbm affinity estimate (log intensity, higher = more binding, comparable within an allelic series); in assay [4] it was 11.5 upbm affinity estimate (log intensity, higher = more binding, comparable within an allelic series); in assay [5], 11.6 upbm affinity estimate (log intensity, higher = more binding, comparable within an allelic series); in [6], 8.38 upbm affinity estimate (log intensity, higher = more binding, comparable within an allelic series). The binding signal in assay [7] is 9.3 upbm affinity estimate (log intensity, higher = more binding, comparable within an allelic series); in assay [8] it was 11.1 upbm affinity estimate (log intensity, higher = more binding, comparable within an allelic series); in assay [9], 12.4 upbm affinity estimate (log intensity, higher = more binding, comparable within an allelic series); in [10] it was 11 upbm affinity estimate (log intensity, higher = more binding, comparable within an allelic series); in assay [11], 8.49 upbm affinity estimate (log intensity, higher = more binding, comparable within an allelic series); in assay [12], 10.7 upbm affinity estimate (log intensity, higher = more binding, comparable within an allelic series). Moreover, the binding signal in assay [13] is 10.4 upbm affinity estimate (log intensity, higher = more binding, comparable within an allelic series); in assay [14], 10.1 upbm affinity estimate (log intensity, higher = more binding, comparable within an allelic series); in [15] it was 9.81 upbm affinity estimate (log intensity, higher = more binding, comparable within an allelic series); in assay [16], 7.49 upbm affinity estimate (log intensity, higher = more binding, comparable within an allelic series); in assay [17], 7.67 upbm affinity estimate (log intensity, higher = more binding, comparable within an allelic series); in [18] it was 12.1 upbm affinity estimate (log intensity, higher = more binding, comparable within an allelic series). Besides, in [19], the binding signal is 8.48 upbm affinity estimate (log intensity, higher = more binding, comparable within an allelic series).
